Results on 13 compounds are retold here after PubChem BioAssay (EPA / NIEHS).

For assay [1], the target named is bovine Estrogen Receptor (ER), ESR1 (gene 407238) (UniProt P49884). The assay can be described thus: NVS_NR_bER: NovaScreen (NVS) Nuclear Receptor Binding Assay for bovine Estrogen Receptor (ER) (AID 2283345).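 Further: actives lower the bound radioligand count which means they displace the ER ligand.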 In a few lines: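 Cell-free radioligand binding with receptor from bovine uterine membranes, read by scintillation counting 18 h after dosing. Loss of specific binding was scored against DMSO; primary screen at 25 uM in duplicate, actives then run as concentration series.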

The target of assay [2] is Estrogen receptor (Homo sapiens) (UniProt P03372). The assay is described as follows: NVS_NR_hER: NovaScreen (NVS) Nuclear Receptor Binding Assay for human Estrogen Receptor (ER) (AID 2283348). In a few lines:
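Cell-free MCF7-derived ER preparation, specific radioligand displaced by test compound, read by scintillation counting 18 h post-dosing. Duplicate single-point 25 uM screen, then concentration-response confirmation; DMSO baseline.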

Assay [3] concerns the target bovine Gamma-Aminobutyric Acid Type A Receptor BDZ, alpha 1 site (GABARa1), GABRA1 (gene 780973) (UniProt P08219). The assay can be described thus: NVS_LGIC_bGABARa1: NovaScreen (NVS) Ligand-Gated Ion Channel Assay for bovine Gamma-Aminobutyric Acid Type A Receptor BDZ, alpha 1 site (GABARa1) (AID 2283321). In a few lines:
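Bovine cortex membrane preparation, benzodiazepine site on GABA-A alpha1; specific radioligand displacement read after 0.75 h by filtration and scintillation. Screen at 25 uM, then singleton titrations up to 50 uM; DMSO baseline.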

For assay [4], the target named is rat Gamma-Aminobutyric Acid Type A Receptor BDZ, alpha 6 site (GABARa6), Gabra6 (gene 29708) (UniProt P30191). The assay can be described thus: NVS_LGIC_rGABARa6: NovaScreen (NVS) Ligand-Gated Ion Channel Assay for rat Gamma-Aminobutyric Acid Type A Receptor BDZ, alpha 6 site (GABARa6) (AID 2283339). The method in brief: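 Actives from a 25 uM duplicate screen were retested in concentration series (max 50 uM). Specific radioligand displacement from rat cerebellar membranes was counted by filter-based scintillation at 1 h; DMSO served as baseline.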

The target of assay [5] is mouse Estrogen Receptor alpha (Era), Esr1 (gene 13982) (UniProt P19785). The assay can be described thus: NVS_NR_mERa: NovaScreen (NVS) Nuclear Receptor Binding Assay for mouse Estrogen Receptor alpha (Era) (AID 2283378).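 Further: hit means loss of bound radioligand signal relative to DMSO.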 The method in brief: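 Cell-free radioligand competitive displacement binding, read by filter-based scintillation counting 18 h after dosing. Primary screen run in duplicate at 25 uM, actives retested in concentration series; loss of signal versus DMSO.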

Assay [6] is described as follows: TOX21_p53_BLA_p2_viability: Viability Assessment in the Tox21 HCT-116 p53 Agonism Beta-lactamase Assay, Phase 2 (AID 2283591).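 Further: actives lower the ATP signal meaning cytotoxicity.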 The method in brief:
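Cytotoxicity readout: CellTiter-Glo ATP luminescence, 30 min at room temperature, after the beta-lactamase read. Cells were HCT116 exposed 16 h at 37C to compounds pin-transferred at 217-fold dilution from DMSO stocks.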

The target of assay [7] is Cellular tumor antigen p53 (Homo sapiens) (UniProt P04637). The assay is described as follows: TOX21_p53_BLA_p2_ratio: Tox21 HCT-116 p53 Agonism Beta-lactamase Assay, Ratio, Phase 2 (AID 2283592). The method in brief:
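First, HCT116 reporter cells settle for 5 h at 37C. Next, DMSO compound solutions are pinned in (217-fold dilution) and left 16 h. Finally, CCF4-AM substrate is loaded 2 h at room temperature and the 460/530 nm ratio read.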

A short description of assay [8]: TOX21_p53_BLA_p3_viability: Viability Assessment in the Tox21 HCT-116 p53 Agonism Beta-lactamase Assay, Phase 3 (AID 2283593).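 Further: cells exposed to compound for 16 h before reading.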 The method in brief:
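Cellular ATP was quantified by CellTiter-Glo luminescence, read after 30 min at room temperature. Beforehand, HCT116 cells (4000/well) received compound 5 h post-seeding, 217-fold diluted from DMSO, then incubated 16 h at 37C.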

Assay [9] can be described thus: TOX21_p53_BLA_p4_viability: Viability Assessment in the Tox21 HCT-116 p53 Agonism Beta-lactamase Assay, Phase 4 (AID 2283597).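 Further: hits lower the luminescence signal meaning cytotoxicity.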 In a few lines: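 4000 HCT116 cells per well; 5 h attachment; compounds from DMSO, 217-fold dilution; 16 h at 37C. Then CCF4-AM, 2 h RT, followed by CellTiter-Glo, 30 min RT, luminescence. Decrease = cytotoxicity.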
In assay [10] the target is Cellular tumor antigen p53 (Homo sapiens) (UniProt P04637). The assay can be described thus: TOX21_p53_BLA_p5_ratio: Tox21 HCT-116 p53 Agonism Beta-lactamase Assay, Ratio, Phase 5 (AID 2283599). In a few lines:
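Beta-lactamase reporter ratio (blue 460 nm over green 530 nm, 405 nm excitation) after 2 h CCF4-AM loading, in HCT-116 cells exposed 16 h at 37 C to compounds pinned at 217-fold dilution. Increases relative to DMSO baseline scored.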

Assay [11] is described as follows: TOX21_p53_BLA_p5_viability: Viability Assessment in the Tox21 HCT-116 p53 Agonism Beta-lactamase Assay, Phase 5 (AID 2283600). The method in brief:
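Decreased CellTiter-Glo luminescence denotes lost viability. Exposure: 16 h at 37C, 5% CO2, with compounds from DMSO stocks diluted 217-fold in wells of 4000 cells.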

Assay [12] addresses Cellular tumor antigen p53 (Homo sapiens) (UniProt P04637). The assay can be described thus: TOX21_p53_BLA_p3_ratio: Tox21 HCT-116 p53 Agonism Beta-lactamase Assay, Ratio, Phase 3 (AID 2283596). The method in brief: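 Cells were seeded at 4000/well, rested 5 h at 37C, then dosed with DMSO compound solutions (217-fold dilution) for 16 h. CCF4-AM substrate was loaded for 2 h at room temperature, and the 460/530 nm emission ratio was fitted for gain of signal versus DMSO.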

For assay [13] the target is unchanged. The assay can be described thus: TOX21_p53_BLA_p4_ratio: Tox21 HCT-116 p53 Agonism Beta-lactamase Assay, Ratio, Phase 4 (AID 2283601). The method in brief:
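Signal is the blue/green (460nm/530nm) ratio of cleaved versus uncleaved CCF4-AM substrate, read after 2 h substrate loading. Cells were HCT116 carrying the p53-responsive beta-lactamase reporter, dosed 16 h at 37C, 5% CO2; CellTiter-Glo measured in parallel.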

Assay [14] addresses Voltage-dependent N-type calcium channel subunit alpha-1B (Rattus norvegicus) (UniProt Q02294). The assay can be described thus: NVS_IC_rCaChN: NovaScreen (NVS) Ion Channel Assay for rat Calcium Channel, Type N (CaChN) (AID 2283317).
Assay [15] concerns the target rat Oxytocin Receptor (OXT), Oxtr (gene 25342) (UniProt P70536). The assay is described as follows: NVS_GPCR_rOXT: NovaScreen (NVS) G Protein-Coupled Receptor Assay for rat Oxytocin Receptor (OXT) (AID 2283330). The method in brief: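 Binding to rat uterine membrane receptor was followed by scintillation counting of filter-trapped radioligand after 1 h. A 25 uM duplicate single-point screen preceded concentration series with a top of 50 uM. Signal loss was analysed relative to DMSO.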

Assay [16] deals with Norway rat Vesicular Monoamine Transporter (VMAT2), neurotransmitter transporter, Slc18a2 (gene 25549) (UniProt Q01827). The assay is described as follows: NVS_TR_rVMAT2: NovaScreen (NVS) Transporter Assay for Norway rat Vesicular Monoamine Transporter (VMAT2), neurotransmitter transporter (AID 2283376).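 Further: actives lower the bound radioligand signal below the DMSO level.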 In a few lines:
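Using rat forebrain membranes, specific radioligand binding to VMAT2 was measured by filtration and scintillation counting after 1 hour. Chemicals screened at 25 uM in duplicate, actives retested in concentration series, DMSO baseline.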

Assay [17] can be described thus: ATG_M_32_XSP2: Attagene TRANS-FACTORIAL Multi-Species (XSP2) HepG2 Assay for M19 Transcription Factor (Internal Marker) (AID 2283826). In a few lines: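 HepG2 cells transiently transfected with GAL4-UAS reporter units; XSP2 panel included 3 nM 6-alpha-fluorotestosterone and 1.5 nM norgestrel for androgen receptor stimulation. Reporter mRNA read 24 h post-dosing by RT-PCR/capillary electrophoresis; fitted upward versus DMSO.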

Each structure is given as a SMILES string. Results filed as inconclusive are left out. The source made the active and inactive calls. How the source made its calls: active means hit-call score of the fitted dose curve at least 0.9, where 1 is the maximum; inconclusive means response in the unintended direction; inactive means score below 0.9.

rat Gamma-Aminobutyric Acid Type A Receptor BDZ, alpha 6 site (GABARa6), Gabra6 (gene 29708), sequence (P30191 whole entry, looked up): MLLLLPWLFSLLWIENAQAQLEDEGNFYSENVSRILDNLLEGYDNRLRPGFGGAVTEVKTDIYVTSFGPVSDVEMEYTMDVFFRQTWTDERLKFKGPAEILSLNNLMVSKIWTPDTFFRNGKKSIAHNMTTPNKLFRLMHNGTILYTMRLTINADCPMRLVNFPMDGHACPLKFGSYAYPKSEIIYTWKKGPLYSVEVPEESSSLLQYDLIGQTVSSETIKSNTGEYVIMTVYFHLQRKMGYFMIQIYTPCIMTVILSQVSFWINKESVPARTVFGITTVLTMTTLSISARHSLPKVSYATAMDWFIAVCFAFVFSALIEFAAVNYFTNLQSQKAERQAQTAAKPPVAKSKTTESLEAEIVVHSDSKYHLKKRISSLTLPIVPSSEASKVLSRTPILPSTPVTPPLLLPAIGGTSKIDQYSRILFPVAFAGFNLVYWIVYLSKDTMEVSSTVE
Estrogen receptor (Homo sapiens), sequence (P03372 whole entry, looked up): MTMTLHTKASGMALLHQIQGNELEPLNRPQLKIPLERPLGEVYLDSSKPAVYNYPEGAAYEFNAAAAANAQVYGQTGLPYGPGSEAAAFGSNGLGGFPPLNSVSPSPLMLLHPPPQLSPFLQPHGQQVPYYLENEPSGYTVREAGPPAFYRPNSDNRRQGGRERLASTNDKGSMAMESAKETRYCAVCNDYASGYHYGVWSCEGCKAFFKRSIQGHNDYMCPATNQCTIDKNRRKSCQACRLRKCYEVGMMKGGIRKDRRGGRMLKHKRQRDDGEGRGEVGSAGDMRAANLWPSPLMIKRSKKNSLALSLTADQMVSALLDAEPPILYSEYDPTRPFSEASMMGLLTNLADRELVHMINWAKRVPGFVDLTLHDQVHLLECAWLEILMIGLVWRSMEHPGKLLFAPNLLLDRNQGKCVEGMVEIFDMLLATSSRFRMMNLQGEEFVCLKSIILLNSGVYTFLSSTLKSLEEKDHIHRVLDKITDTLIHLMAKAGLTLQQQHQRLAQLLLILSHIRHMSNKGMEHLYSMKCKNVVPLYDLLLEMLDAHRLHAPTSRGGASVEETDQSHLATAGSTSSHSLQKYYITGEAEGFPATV
bovine Gamma-Aminobutyric Acid Type A Receptor BDZ, alpha 1 site (GABARa1), GABRA1 (gene 780973), sequence (P08219 whole entry, looked up): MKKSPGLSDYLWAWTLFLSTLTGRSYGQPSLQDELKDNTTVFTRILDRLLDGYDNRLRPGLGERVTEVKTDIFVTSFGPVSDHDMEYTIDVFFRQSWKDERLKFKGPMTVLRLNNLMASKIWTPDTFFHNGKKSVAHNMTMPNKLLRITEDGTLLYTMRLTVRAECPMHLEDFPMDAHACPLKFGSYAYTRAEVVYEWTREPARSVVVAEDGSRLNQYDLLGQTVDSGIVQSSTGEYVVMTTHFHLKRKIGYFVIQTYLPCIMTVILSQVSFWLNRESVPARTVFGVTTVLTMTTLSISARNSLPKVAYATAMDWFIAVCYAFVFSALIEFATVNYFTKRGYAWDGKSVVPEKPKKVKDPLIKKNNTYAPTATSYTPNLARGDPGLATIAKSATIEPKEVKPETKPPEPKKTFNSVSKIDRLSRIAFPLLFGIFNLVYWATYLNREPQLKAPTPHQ
bovine Estrogen Receptor (ER), ESR1 (gene 407238), sequence (P49884 whole entry, looked up): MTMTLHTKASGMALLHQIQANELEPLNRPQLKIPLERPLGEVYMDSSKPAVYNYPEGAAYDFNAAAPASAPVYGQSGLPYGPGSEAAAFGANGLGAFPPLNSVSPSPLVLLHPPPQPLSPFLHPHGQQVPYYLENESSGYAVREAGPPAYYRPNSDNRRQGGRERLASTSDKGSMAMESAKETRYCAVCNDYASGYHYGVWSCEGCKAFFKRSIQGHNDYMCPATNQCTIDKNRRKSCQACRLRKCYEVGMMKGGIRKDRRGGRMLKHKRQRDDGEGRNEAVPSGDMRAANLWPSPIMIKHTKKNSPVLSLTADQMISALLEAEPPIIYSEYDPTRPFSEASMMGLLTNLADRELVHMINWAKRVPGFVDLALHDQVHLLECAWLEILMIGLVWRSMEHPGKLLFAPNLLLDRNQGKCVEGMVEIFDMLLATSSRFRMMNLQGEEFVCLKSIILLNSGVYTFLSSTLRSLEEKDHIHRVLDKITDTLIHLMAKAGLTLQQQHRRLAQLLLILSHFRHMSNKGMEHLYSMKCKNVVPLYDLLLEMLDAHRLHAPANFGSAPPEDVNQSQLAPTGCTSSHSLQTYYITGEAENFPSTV
Cellular tumor antigen p53 (Homo sapiens), sequence (P04637 whole entry, looked up): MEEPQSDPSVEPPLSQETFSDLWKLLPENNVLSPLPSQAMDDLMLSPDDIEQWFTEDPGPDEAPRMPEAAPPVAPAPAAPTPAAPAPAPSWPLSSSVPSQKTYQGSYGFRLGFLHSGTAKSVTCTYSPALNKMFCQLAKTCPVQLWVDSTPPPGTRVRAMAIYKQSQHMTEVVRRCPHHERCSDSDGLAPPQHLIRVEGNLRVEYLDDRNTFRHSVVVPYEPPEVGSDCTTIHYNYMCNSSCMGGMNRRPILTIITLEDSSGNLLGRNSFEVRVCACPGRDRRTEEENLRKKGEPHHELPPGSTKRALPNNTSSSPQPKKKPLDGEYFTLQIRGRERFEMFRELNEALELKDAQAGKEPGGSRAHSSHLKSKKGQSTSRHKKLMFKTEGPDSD
mouse Estrogen Receptor alpha (Era), Esr1 (gene 13982), sequence (P19785 whole entry, looked up): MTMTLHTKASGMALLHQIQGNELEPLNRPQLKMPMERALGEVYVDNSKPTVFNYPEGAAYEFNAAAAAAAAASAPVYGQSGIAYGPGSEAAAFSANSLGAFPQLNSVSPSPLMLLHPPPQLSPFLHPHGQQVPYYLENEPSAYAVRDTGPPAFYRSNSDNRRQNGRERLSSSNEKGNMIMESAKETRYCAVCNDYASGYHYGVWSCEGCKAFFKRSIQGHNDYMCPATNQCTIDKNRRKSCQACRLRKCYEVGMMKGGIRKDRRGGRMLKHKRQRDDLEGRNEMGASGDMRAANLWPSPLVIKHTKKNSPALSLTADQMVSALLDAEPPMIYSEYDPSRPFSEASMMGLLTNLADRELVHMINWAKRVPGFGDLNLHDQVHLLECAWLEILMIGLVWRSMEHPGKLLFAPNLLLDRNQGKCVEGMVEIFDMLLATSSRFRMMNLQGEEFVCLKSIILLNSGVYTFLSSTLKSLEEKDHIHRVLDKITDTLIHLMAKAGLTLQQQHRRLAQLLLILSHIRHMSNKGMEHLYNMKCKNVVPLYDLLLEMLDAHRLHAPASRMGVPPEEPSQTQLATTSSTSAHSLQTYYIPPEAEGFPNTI
Norway rat Vesicular Monoamine Transporter (VMAT2), neurotransmitter transporter, Slc18a2 (gene 25549), sequence (Q01827 whole entry, looked up): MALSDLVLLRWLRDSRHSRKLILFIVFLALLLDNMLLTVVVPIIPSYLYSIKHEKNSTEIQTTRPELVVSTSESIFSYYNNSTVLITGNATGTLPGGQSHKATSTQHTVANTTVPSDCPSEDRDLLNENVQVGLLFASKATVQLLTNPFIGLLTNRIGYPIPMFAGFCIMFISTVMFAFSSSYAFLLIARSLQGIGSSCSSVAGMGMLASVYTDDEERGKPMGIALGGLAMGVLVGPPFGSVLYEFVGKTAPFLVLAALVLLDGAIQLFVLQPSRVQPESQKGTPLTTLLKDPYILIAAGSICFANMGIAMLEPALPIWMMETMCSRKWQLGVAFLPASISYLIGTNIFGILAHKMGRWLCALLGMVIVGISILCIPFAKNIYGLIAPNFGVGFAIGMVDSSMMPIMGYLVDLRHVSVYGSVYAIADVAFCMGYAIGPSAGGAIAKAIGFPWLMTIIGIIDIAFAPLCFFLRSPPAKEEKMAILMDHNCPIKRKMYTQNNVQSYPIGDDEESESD
rat Oxytocin Receptor (OXT), Oxtr (gene 25342), sequence (P70536 whole entry, looked up): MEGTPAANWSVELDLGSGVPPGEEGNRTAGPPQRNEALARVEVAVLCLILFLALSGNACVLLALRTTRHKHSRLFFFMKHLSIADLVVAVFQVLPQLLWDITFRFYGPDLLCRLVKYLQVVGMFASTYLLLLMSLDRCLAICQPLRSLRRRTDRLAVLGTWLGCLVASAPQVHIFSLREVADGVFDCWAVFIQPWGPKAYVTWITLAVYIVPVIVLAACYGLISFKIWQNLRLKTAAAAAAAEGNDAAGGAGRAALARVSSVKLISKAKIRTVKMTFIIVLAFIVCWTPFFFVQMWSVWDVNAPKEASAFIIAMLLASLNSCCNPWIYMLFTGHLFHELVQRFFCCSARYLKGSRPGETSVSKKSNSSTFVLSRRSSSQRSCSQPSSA

As to `CCOP(=O)(Sc1ccccc1)Sc1ccccc1`, the outcome in assay [1] and in assay [2] was inactive.

Take `CCOc1ccc2[nH]cc(C(=O)NCc3ccccc3)c(=O)c2n1`: the compound was classed as inactive in assay [3]. In addition, the AC50 in assay [4] was 0.215 µM (active).

For `CSc1ccc(C(=O)C(C)(C)N2CCOCC2)cc1`, the AC50 in [2] is 25 µM (active). For the same compound, the compound was called inactive in assay [5], in assay [6], in [7], in assay [8], in assay [9] and in assay [10]. Also, the compound was classed as inactive in assay [11].

Turning to `COc1ccc(N)cc1N`, in assay [1], the outcome was inactive.

Turning to `CS(=O)(=O)c1ccc(C2=C(c3ccccc3)C(=O)OC2)cc1`, the compound was classed as inactive in assay [4].

As to `Cn1cnc([N+](=O)[O-])c1Sc1ncnc2nc[nH]c12`, the result in [3] was inactive.

`CC(C)OC(=O)C(O)(c1ccc(Cl)cc1)c1ccc(Cl)cc1`: the compound was classed as inactive in assay [2], in assay [5], in assay [7], in assay [8], in [12] and in assay [11]. For the same compound, the AC50 is 70.6 µM (active) in [6], 67.4 µM (active) in assay [9], 66.6 µM (active) in assay [10] and 69.8 µM (active) in [13].

For the compound `[Hg+2].[I-].[I-]`, the compound was classed as inactive in assay [1] and in assay [2]. The AC50 is 35.4 µM (active) in [6]; 54.2 µM (active) in assay [7]; 70.1 µM (active) in assay [8]; 72.1 µM (active) in assay [12]; 18.4 µM (active) in assay [9]; 73.7 µM (active) in assay [10]. Besides, the AC50 is 57.5 µM (active) in assay [11] and 33 µM (active) in assay [13].

Take `CNCc1ccc(NC(=O)c2c[nH]c3c2C(=O)CCC3)cc1`: in [14], the outcome was inactive. Further, the AC50 in [3] was 0.0626 µM (active).

`CCCCOC(=O)CCCCCCCCC(=O)OCCCC`: the outcome in assay [15] was inactive.

For the compound `Cc1ccc(C(C)C)c(O)c1`, the call in [4] was inactive.

As for `CC(C)(C)CC(C)(C)c1ccc(OCCOCC[N+](C)(C)Cc2ccccc2)cc1`, the compound was called inactive in [16].

Turning to `C#C[C@]1(O)CC[C@H]2[C@@H]3CCC4=CC(=O)CC[C@@H]4[C@H]3CC[C@@]21CC`, in assay [3], the AC50 is 2.23 µM (active). For the same compound, the compound was classed as inactive in assay [17].

Usually AC50 stands for the concentration giving half of the maximal activity seen.
